Measurements: a collection of fitness landscapes (doi:10.1126/science.1257360)
In all, about 140,000 sequences were measured (“enrichment ratio after two sorts for PhoP signalling”: median about 0, highest 2% from about 11 on). The list comes from a sample in which the highest values are over-represented; it also holds similar and randomly drawn sequences.

B1: PhoQ; a variant is named by its letters at X, in order, P23837 (parent)
chain: MKKLLRLFFPLSLRVRFLLATAAVVLVLSLAYGMVALIGYSVSFDKTTFRLLRGESNLFYTLAKWENNKLHVELPENIDKQSPTMTLIYDENGQLLWAQRDVPWLMKMIQPDWLKSNGFHEIEADVNDTSLLLSGDHSIQQQLQEVREDDDDAEMTHSVAVNVYPATSRMPKLTIVVVDTIPVELKSSYMVWSWFIYVLSANLLLVIPLLWVAAWWSLRPIEALAKEVRELEEHNRELLNPATTRELTSLVRNLNRLLKSERERYDKYRTTLTDLTHSLKTPLXXLQXXLRSLRSEKMSVSDAEPVMLEQISRISQQIGYYLHRASMRGGTLLSRELHPVAPLLDNLTSALNKVYQRKGVNISLDISPEISFVGEQNDFVEVMGNVLDNACKYCLEFVEISARQTDEHLYIVVEDDGPGIPLSKREVIFDRGQRVDTLRPGQGVGLAVAREITEQYEGKIVAGESMLGGARMEVIFGRQHSAPKDE

Variants of: B1
Experiment: enrichment ratio after two sorts for PhoP signalling (ratio (wild type AVST 3.29)); higher = more functional
Details: with PhoP (E. coli)

Row | Variant | enrichment ratio
1 | MTME | ≤ 0.25
2 | IMWI | ≤ 0.25
3 | AIST | 6.85
4 | NGST | ≤ 0.25
5 | AHST | ≤ 0.25
6 | ADST | ≤ 0.25
7 | TIST | 12.7
8 | SMST | 13.1
9 | RGST | ≤ 0.25
10 | NIST | ≤ 0.25
11 | SMNT | ≤ 0.25
12 | KMST | ≤ 0.25
13 | TGST | 15.2
14 | AGST | 14.8
15 | RSCK | ≤ 0.25
16 | DWGV | ≤ 0.25
17 | FMYR | ≤ 0.25
18 | FQIQ | ≤ 0.25
19 | MCFN | 4.25
20 | DMST | ≤ 0.25
21 | AMST | 12.2
22 | AKST | 6.32
23 | HKST | ≤ 0.25
24 | NMST | ≤ 0.25

Row | Variant | enrichment ratio
25 | TKST | 15.4
26 | YFCR | 0.754
27 | YQIY | ≤ 0.25
28 | WDCT | ≤ 0.25
29 | MGWY | 4.8
30 | MGCY | 29.2
31 | QRCY | ≤ 0.25
32 | GGCY | 16.1
33 | TGCY | 8.48
34 | RGCY | ≤ 0.25
35 | QHTT | ≤ 0.25
36 | KNTT | ≤ 0.25
37 | ERTE | ≤ 0.25
38 | QKMV | ≤ 0.25
39 | TYTC | ≤ 0.25
40 | NMSN | ≤ 0.25
41 | MMSN | ≤ 0.25
42 | DMSG | ≤ 0.25
43 | KMSG | ≤ 0.25
44 | TMSN | 12.5
45 | TMSG | 24.1
46 | PCVI | ≤ 0.25
47 | GRTV | ≤ 0.25
48 | FFSS | ≤ 0.25

Row | Variant | enrichment ratio
49 | QDSS | ≤ 0.25
50 | TESS | 15
51 | QGSS | 14.4
52 | QESS | 19.7
53 | FVSS | ≤ 0.25
54 | MESS | 5.15
55 | QRSS | ≤ 0.25
56 | NESS | ≤ 0.25
57 | IMKM | ≤ 0.25
58 | LFRM | ≤ 0.25
59 | TWVL | ≤ 0.25
60 | WRGV | ≤ 0.25
61 | KLPK | ≤ 0.25
62 | EIYQ | ≤ 0.25
63 | CTCF | ≤ 0.25
64 | SCCF | 13.7
65 | MECF | ≤ 0.25
66 | MCCF | 4.87
67 | SNCF | 4.82
68 | SECF | 13.9
69 | YTCF | 2.21
70 | STCF | 15.9
71 | NECF | ≤ 0.25
72 | SQCF | 11.4

Row | Variant | enrichment ratio
73 | SRCF | ≤ 0.25
74 | KCCF | ≤ 0.25
75 | PQGD | ≤ 0.25
76 | YMHS | ≤ 0.25
77 | GKRI | ≤ 0.25
78 | SAIV | 3.88
79 | ERRA | ≤ 0.25
80 | LTCF | ≤ 0.25
81 | TTCF | 17.7
82 | MTCF | 1.4
83 | IHTH | ≤ 0.25
84 | LQWA | ≤ 0.25
85 | TAMY | 17.4
86 | TAME | 15.7
87 | KAME | ≤ 0.25
88 | NAMY | ≤ 0.25
89 | KAMY | ≤ 0.25
90 | TAIE | ≤ 0.25
91 | RLHS | ≤ 0.25
92 | THTF | 0.991
93 | SFPM | ≤ 0.25
94 | RSPG | ≤ 0.25
95 | KAHL | ≤ 0.25
96 | QGHL | 18.3

Row | Variant | enrichment ratio
97 | TAHL | 17.4
98 | QAHL | 16.7
99 | FFHL | ≤ 0.25
100 | QTHL | 4.03
101 | QSHL | 13.5
102 | NAHL | ≤ 0.25
103 | THHL | 2.02
104 | IAHL | ≤ 0.25
105 | KSHL | ≤ 0.25
106 | YAHL | ≤ 0.25
107 | KINI | ≤ 0.25
108 | SEPT | ≤ 0.25
109 | NNGF | ≤ 0.25
110 | LQLD | ≤ 0.25
111 | NKMF | ≤ 0.25
112 | QAHF | 15.5
113 | QANF | 21
114 | KANF | ≤ 0.25
115 | QAQF | ≤ 0.25
116 | QLNF | ≤ 0.25
117 | NQNF | ≤ 0.25
118 | QAHM | 22.3
119 | QDHM | ≤ 0.25
120 | QAHK | ≤ 0.25

Row | Variant | enrichment ratio
121 | QQNF | 16.3
122 | YAHM | ≤ 0.25
123 | NANF | ≤ 0.25
124 | HNRG | ≤ 0.25
125 | WPAL | ≤ 0.25
126 | GSVC | ≤ 0.25
127 | LGSN | ≤ 0.25
128 | MHVR | ≤ 0.25
129 | WLSV | ≤ 0.25
130 | WRAR | ≤ 0.25
131 | KRNR | ≤ 0.25
132 | ECFS | ≤ 0.25
133 | AHNF | 9.49
134 | TTNF | 6.07
135 | AINF | 1.66
136 | KYNF | ≤ 0.25
137 | CTNF | ≤ 0.25
138 | SLNF | 1.82
139 | ATNF | 20.9
140 | ANNF | 12.9
141 | YTNF | ≤ 0.25
142 | SCNF | 14.3
143 | STNF | 12.6
144 | GTNF | ≤ 0.25

Row | Variant | enrichment ratio
145 | PREH | ≤ 0.25
146 | GASC | ≤ 0.25
147 | FFHE | ≤ 0.25
148 | DQPT | ≤ 0.25
149 | LMDV | ≤ 0.25
150 | FSAH | 0.363
151 | SQND | ≤ 0.25
152 | IRPQ | ≤ 0.25
153 | YYNE | ≤ 0.25
154 | GEVA | ≤ 0.25
155 | GEGM | ≤ 0.25
156 | GEYY | ≤ 0.25
157 | GEVY | 15.9
158 | GEVM | 13.6
159 | GEVG | 8.67
160 | ISQH | ≤ 0.25
161 | HWRW | ≤ 0.25
162 | LGRG | ≤ 0.25
163 | HLTF | ≤ 0.25
164 | GIMD | ≤ 0.25
165 | GMGM | ≤ 0.25
166 | NNAM | ≤ 0.25
167 | MNAM | 1.4
168 | TNAM | 15.7

Row | Variant | enrichment ratio
169 | GIRM | ≤ 0.25
170 | GMTM | ≤ 0.25
171 | LNAM | ≤ 0.25
172 | GMAM | 24.3
173 | GIAM | 33.4
174 | GNAM | 35.8
175 | TNCK | ≤ 0.25
176 | RPAK | ≤ 0.25
177 | YHSF | ≤ 0.25
178 | QLDG | ≤ 0.25
179 | PCCG | ≤ 0.25
180 | DCDI | ≤ 0.25
181 | YLVR | ≤ 0.25
182 | QLDF | ≤ 0.25
183 | IHCL | ≤ 0.25
184 | FHCR | ≤ 0.25
185 | VVAM | ≤ 0.25
186 | LQPE | ≤ 0.25
187 | YRAY | ≤ 0.25
188 | SGLA | 8.41
189 | SGDK | ≤ 0.25
190 | SGLI | 16.2
191 | SGNT | ≤ 0.25
192 | SGLT | 12.3

Row | Variant | enrichment ratio
193 | SGDN | ≤ 0.25
194 | KDVP | ≤ 0.25
195 | RAKD | ≤ 0.25
196 | ADSW | ≤ 0.25
197 | WISW | ≤ 0.25
198 | ARSI | ≤ 0.25
199 | TISI | 16.9
200 | AQSI | 18.6
201 | AQRK | ≤ 0.25
202 | HKSI | ≤ 0.25
203 | TISR | 6.92
204 | TKSI | 14.9
205 | KKSI | ≤ 0.25
206 | AISW | 11.4
207 | TISK | 3.65
208 | SLDN | ≤ 0.25
209 | QVPH | ≤ 0.25
210 | WSQP | ≤ 0.25
211 | DYLR | ≤ 0.25
212 | WNLT | ≤ 0.25
213 | RHIF | ≤ 0.25
214 | HCDL | ≤ 0.25
215 | ADSI | ≤ 0.25
216 | WISI | ≤ 0.25

Row | Variant | enrichment ratio
217 | AKSI | 22.7
218 | AHSI | ≤ 0.25
219 | AKDH | ≤ 0.25
220 | AISI | 22
221 | ENLY | ≤ 0.25
222 | RIVL | ≤ 0.25
223 | YQAH | ≤ 0.25
224 | TFMT | ≤ 0.25
225 | NVLI | ≤ 0.25
226 | HGCK | ≤ 0.25
227 | GILI | 8.37
228 | GNLI | 15.8
229 | HGCS | ≤ 0.25
230 | HGLI | 13.3
231 | HYLI | ≤ 0.25
232 | GVLA | 4.95
233 | HGDK | ≤ 0.25
234 | LNLI | ≤ 0.25
235 | GVLI | 15.6
236 | HGCI | 17.9
237 | LTRF | ≤ 0.25
238 | QPSN | ≤ 0.25
239 | PTQL | ≤ 0.25
240 | YSHY | ≤ 0.25

Row | Variant | enrichment ratio
241 | WGLT | ≤ 0.25
242 | CFLI | ≤ 0.25
243 | QGLI | 13.3
244 | RGLI | ≤ 0.25
245 | WGLA | ≤ 0.25
246 | QGDK | ≤ 0.25
247 | WGLI | 13.6
248 | TGLI | 12.2
249 | CNHF | ≤ 0.25
250 | CNLI | 12.7
251 | FFLI | ≤ 0.25
252 | NGLI | 2.73
253 | VTWM | ≤ 0.25
254 | QDLV | ≤ 0.25
255 | WQPN | ≤ 0.25
256 | FGKS | ≤ 0.25
257 | MGLS | 5.14
258 | NILI | 0.917
259 | MGDK | ≤ 0.25
260 | YHLI | ≤ 0.25
261 | TKLI | 13
262 | AKLI | 4.91
263 | GGLI | 11.9
264 | MGLI | 14.4

Row | Variant | enrichment ratio
265 | MKLI | 3.78
266 | PKIA | ≤ 0.25
267 | NPEC | ≤ 0.25
268 | DYPI | ≤ 0.25
269 | HHAA | ≤ 0.25
270 | VYEG | ≤ 0.25
271 | GTRK | ≤ 0.25
272 | AKAK | ≤ 0.25
273 | DHNF | ≤ 0.25
274 | WHAF | ≤ 0.25
275 | SGVN | 16.8
276 | SGVG | 5.22
277 | SGVK | ≤ 0.25
278 | SGPN | ≤ 0.25
279 | SGWI | 2.76
280 | TGVN | 5.82
281 | SGQN | ≤ 0.25
282 | SGVS | 13
283 | SGQH | 11.9
284 | SGVA | 19
285 | SGKH | ≤ 0.25
286 | SGGD | ≤ 0.25
287 | VDSY | ≤ 0.25
288 | ELCR | ≤ 0.25

Row | Variant | enrichment ratio
289 | DCKP | ≤ 0.25
290 | MYPK | ≤ 0.25
291 | EFWG | ≤ 0.25
292 | AFDK | ≤ 0.25
293 | FLSH | ≤ 0.25
294 | MHCH | ≤ 0.25
295 | SEFH | 4.4
296 | EFPG | ≤ 0.25
297 | REIT | ≤ 0.25
298 | HGRF | ≤ 0.25
299 | SGGM | 8.79
300 | SGVQ | 20.5
301 | SGVM | 13.3
302 | SGGG | ≤ 0.25
303 | SGWM | 9.28
304 | TGVQ | 7.73
305 | HQTQ | ≤ 0.25
306 | KFHQ | ≤ 0.25
